Columns and labels:
Conditions in all cases: Compound Concentration (nM):1000
[1] = system: AAK1
[2] = system: ABL1(E255K)-phosphorylated
[3] = system: ABL1(F317I)-nonphosphorylated
[4] = system: ABL1(F317I)-phosphorylated
[5] = system: ABL1(F317L)-nonphosphorylated
[6] = system: ABL1(F317L)-phosphorylated
[7] = system: ABL1(H396P)-nonphosphorylated
[8] = system: ABL1(H396P)-phosphorylated
[9] = system: ABL1(M351T)-phosphorylated
[10] = system: ABL1(Q252H)-nonphosphorylated
[11] = system: ABL1(Q252H)-phosphorylated
[12] = system: ABL1(T315I)-nonphosphorylated
[13] = system: ABL1(T315I)-phosphorylated
[14] = system: ABL1(Y253F)-phosphorylated
[15] = system: ABL1-nonphosphorylated
[16] = system: ABL1-phosphorylated
[17] = system: ABL2
[18] = system: ACVR1B
[19] = system: ACVR1
[20] = system: ACVR2A
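Also: KINOMEscan scanMAX binding as percent activity remaining versus control; lower means stronger binding.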

Row | SMILES | Percent Control [1] [%] | Percent Control [2] [%] | Percent Control [3] [%] | Percent Control [4] [%] | Percent Control [5] [%] | Percent Control [6] [%] | Percent Control [7] [%] | Percent Control [8] [%] | Percent Control [9] [%] | Percent Control [10] [%] | Percent Control [11] [%] | Percent Control [12] [%] | Percent Control [13] [%] | Percent Control [14] [%] | Percent Control [15] [%] | Percent Control [16] [%] | Percent Control [17] [%] | Percent Control [18] [%] | Percent Control [19] [%] | Percent Control [20] [%]
1 | COc1cc2ncnc(Nc3ccc4c(cnn4Cc4ccccc4)c3)c2cc1OC.Cl [GW282449A] | 100 | 100 | 100 | 81 | 93 | 60 | 80 | 100 | 100 | 96 | 100 | 100 | 100 | 100 | 90 | 100 | 100 | 100 | 100 | 100
2 | NS(=O)(=O)c1ccc(N/N=C2\C(=O)Nc3ccc(Cl)cc32)cc1 [GW280670X] | 94 | 100 | 99 | 96 | 100 | 100 | 81 | 100 | 100 | 81 | 100 | 100 | 100 | 100 | 93 | 100 | 100 | 100 | 100 | 100
3 | CCS(=O)(=O)c1ccc(OC)c(Nc2ncc(-c3cccc(F)c3)o2)c1 [GW621970X] | 100 | 6.7 | 98 | 51 | 47 | 5.4 | 1.1 | 9.3 | 6.6 | 4.5 | 4.9 | 100 | 91 | 7.1 | 20 | 9.9 | 33 | 100 | 18 | 100
4 | Cl.c1ccc(Cc2nc3ccc(Nc4ncnc5ccccc45)cc3[nH]2)cc1 [GR269666A] | 100 | 100 | 100 | 88 | 100 | 92 | 86 | 100 | 100 | 98 | 100 | 100 | 100 | 100 | 96 | 100 | 100 | 100 | 100 | 100
5 | CCn1c(-c2nonc2N)nc2c(C#CC(C)(C)O)nc(OCCNC)cc21.Cl [GSK949675] | 100 | 98 | 100 | 100 | 100 | 100 | 85 | 93 | 100 | 100 | 96 | 87 | 100 | 91 | 97 | 78 | 100 | 100 | 100 | 100
6 | NS(=O)(=O)c1ccc(Nc2ncc(-c3ccccc3)o2)cc1 [GW572399X] | 94 | 81 | 99 | 87 | 86 | 100 | 35 | 87 | 83 | 78 | 100 | 100 | 89 | 100 | 81 | 87 | 88 | 100 | 100 | 100
7 | COc1cc(N2CCN(C(C)C)CC2)ccc1Nc1nc(Nc2ccc(F)cc2C(=O)NC[C@@H](O)CO)c2cc[nH]c2n1 [GSK1392956A] | 64 | 100 | 100 | 87 | 95 | 49 | 97 | 100 | 97 | 100 | 100 | 100 | 100 | 100 | 100 | 100 | 100 | 100 | 100 | 100
8 | Cl.O=C(Nc1ccc(Oc2ccc3[nH]c(NC(=O)c4ccccc4)nc3c2)cc1)Nc1cc(C(F)(F)F)ccc1F [GW709042A] | 100 | 83 | 43 | 76 | 26 | 80 | 9.9 | 67 | 62 | 8 | 94 | 12 | 31 | 69 | 9.8 | 60 | 26 | 100 | 100 | 100
9 | COc1cc2ncn(-c3cc(O[C@H](C)c4ccccc4Cl)c(C(N)=O)s3)c2cc1OC [GSK237701A] | 29 | 81 | 100 | 86 | 92 | 71 | 20 | 78 | 56 | 46 | 76 | 51 | 39 | 83 | 59 | 81 | 73 | 100 | 100 | 100
10 | COc1cc(C=NNc2ncnc3c2cnn3-c2ccccc2)ccc1O [GW513184X] | 91 | 15 | 92 | 92 | 100 | 91 | 4.7 | 26 | 25 | 8.4 | 13 | 37 | 35 | 26 | 31 | 23 | 55 | 53 | 22 | 68
11 | NS(=O)(=O)c1ccc(N/N=C2\C(=O)Nc3ccc(C(=O)NCc4ccncc4)cc32)cc1 [GW300657X] | 29 | 79 | 85 | 81 | 92 | 54 | 63 | 82 | 91 | 78 | 72 | 97 | 98 | 82 | 79 | 77 | 100 | 100 | 100 | 100
12 | CC1=C(C(=O)Nc2ccc3[nH]ncc3c2)C(c2ccc3ccccc3c2)CC(=O)N1 (centres unmarked) [GSK270822A] | 81 | 83 | 100 | 67 | 87 | 68 | 59 | 86 | 80 | 50 | 84 | 48 | 76 | 79 | 54 | 80 | 100 | 97 | 93 | 100
13 | CN(C)c1cc2c(Nc3ccc4c(cnn4Cc4ccccc4)c3)ncnc2cn1 [GW282974X] | 75 | 59 | 84 | 91 | 99 | 50 |  | 63 | 100 | 48 | 66 | 74 | 100 | 65 |  | 54 | 95 | 100 | 87 | 100
14 | C/C(Nc1ccc(S(N)(=O)=O)cc1)=C1/C(=O)Nc2ccccc21 [GW335962X] | 67 | 82 | 88 | 83 | 100 | 89 | 72 | 91 | 82 | 76 | 96 | 100 | 86 | 89 | 88 | 82 | 100 | 100 | 100 | 100
15 | O=C(Nc1n[nH]c2nc(-c3ccc(O)cc3)c(Br)cc12)C1CC1 [SB-725317] | 79 | 26 | 100 | 80 | 100 | 100 | 1.9 | 28 | 33 | 7 | 37 | 16 | 12 | 48 | 22 | 31 | 100 | 100 | 72 | 75
16 | Cc1cc(O)cc(C)c1/C=C/c1cncc(C(N)=O)c1 [GW435821X] | 100 | 6.8 | 90 | 32 | 37 | 9 | 4.9 | 14 | 15 | 7.9 | 13 | 100 | 85 | 8.8 | 25 | 14 | 47 | 89 | 7.3 | 14
17 | COc1cccc(-n2ncc3c(N/N=C/c4ccncc4)ncnc32)c1 [GW784752X] | 85 | 1.5 | 100 | 78 | 98 | 24 | 0 | 1.5 | 0 | 0 | 1.7 | 59 | 27 | 1.6 | 7 | 1.8 | 54 | 54 | 5.4 | 81
18 | COc1ccccc1-c1cc(/C=C2\C(=O)Nc3ncc(Br)cc32)cc(Br)c1O [GW442130X] | 87 | 83 | 100 | 100 | 100 | 100 | 48 | 85 | 100 | 94 | 86 | 87 | 100 | 88 | 84 | 77 | 100 | 95 | 100 | 100
19 | CN(C)CCNC(=O)Nc1ccc(N(C)c2ccnc(Nc3ccc(CS(C)(=O)=O)cc3)n2)cc1.Cl [GW830900A] | 20 | 82 | 93 | 84 | 91 | 84 | 38 | 82 | 73 | 47 | 58 | 78 | 86 | 65 | 59 | 71 | 75 | 100 | 79 | 79
20 | O=C1Nc2ccc(C(=O)c3ccco3)cc2C1=Cc1cc(Cl)c(O)c(Cl)c1 [GW406108X] | 30 | 68 | 89 | 79 | 100 | 71 | 60 | 87 | 70 | 71 | 88 | 96 | 78 | 83 | 87 | 76 | 100 | 100 | 89 | 92

From PMC7826789 (International Journal of Molecular Sciences, 2021)
